In the library only some 2.7% were active in any assay of this set; here they are far more common.
Nrf2 inh = Nrf2 qHTS screen for inhibitors; A549 ARE-Fluc reporter, luciferase luminescence, 18-24 h; Potency, µM (highest dose often 46 µM), inactives show at the highest dose activity change, negative = inhibition, actives largely listed as inhibitors; 360,000 compounds, 2.1% hits; also: potency is read from the fitted curve at half-maximal effect; % is scaled to controls: 0 for no effect and ±100 for the full control effect; nearly all actives have a fitted effect of over 60% in size
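A549 ARE_Fluc cells (5000/well, 5% FBS OPTI-MEM) pre-incubated 2 h, then treated with compounds 18-24 h at 37C/5% CO2 in concentration-response. CellTiter-Fluor viability read first; BugLite luciferase luminescence after 15 min at room temperature gives Nrf2 activity.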
A549 viability = Nrf2 qHTS screen for inhibitors: counterscreen for cytotoxicity; A549 ARE-Fluc cells, CellTiter-Fluor viability, 18-24 h; Potency, µM (doses to about 46 µM), for the others: at the highest dose activity change, negative = cytotoxicity, usual class: inhibitors; 390,000 compounds, 0.16% hits; AID 504648, 2011; also: potency is read from the fitted curve at half-maximal effect; % is scaled to controls: 0 for no effect and ±100 for the full control effect
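A549 ARE-Fluc cells in 5% FBS OPTI-MEM, 5000 cells/well, rested 2 h then exposed to compounds in concentration-response for 18-24 h at 37 °C. Viability by CellTiter-Fluor fluorescence (Ex 405/Em 525) after 30 min; luciferase luminescence (BugLite, 15 min, RT) read afterwards.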
12-LOX inh = Primary qHTS assay for inhibitors of human arachidonate 12S-lipoxygenase (ALOX12): Round 2 | purified 12hLO, xylenol orange hydroperoxide absorbance | Polyunsaturated fatty acid lipoxygenase ALOX12 (Homo sapiens), P18054 | Potency, µM (top dose mostly 108 µM), for the others: at the top dose activity change, negative = inhibition, hits mostly inhibitors | 580,000 compounds, 1.1% hits; also: potency is read from the fitted curve at half-maximal effect; % is scaled to controls: 0 for no effect and ±100 for the full control effect
Target sequence (P18054 whole entry, looked up): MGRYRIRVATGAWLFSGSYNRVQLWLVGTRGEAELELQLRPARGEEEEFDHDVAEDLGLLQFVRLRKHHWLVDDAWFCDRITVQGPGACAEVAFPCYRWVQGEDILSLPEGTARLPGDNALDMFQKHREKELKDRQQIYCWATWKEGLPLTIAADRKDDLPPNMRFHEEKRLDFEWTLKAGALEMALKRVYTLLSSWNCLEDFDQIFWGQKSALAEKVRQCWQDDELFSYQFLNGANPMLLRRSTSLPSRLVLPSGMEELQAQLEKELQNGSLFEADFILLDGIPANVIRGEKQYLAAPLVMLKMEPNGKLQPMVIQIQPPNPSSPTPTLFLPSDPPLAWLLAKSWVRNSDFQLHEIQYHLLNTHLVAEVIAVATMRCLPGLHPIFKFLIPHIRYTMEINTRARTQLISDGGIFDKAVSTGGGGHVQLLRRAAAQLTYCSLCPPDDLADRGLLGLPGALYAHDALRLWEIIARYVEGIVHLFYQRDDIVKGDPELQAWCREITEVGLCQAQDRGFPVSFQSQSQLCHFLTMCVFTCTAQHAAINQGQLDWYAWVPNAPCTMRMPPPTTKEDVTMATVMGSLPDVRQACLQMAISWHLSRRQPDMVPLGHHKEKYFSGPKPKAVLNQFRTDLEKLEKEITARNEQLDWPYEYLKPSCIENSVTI
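Purified human 12hLO (150 nM final) in 25 mM Hepes, 0.01% Triton X-100, pH 7.0 was preincubated 15 min at room temperature with compound. Then 40 uM arachidonic acid was added, 30 min. Hydroperoxide was read by Fe-XO absorbance ratio 573/405 nm.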
LDHA inh = qHTS assay for inhibitors of human lactate dehydrogenase. purified LDHA, NADH/diaphorase-resazurin fluorescence; hits give low values. activity change, % (values are at about 110 or 230 µM). 480,000 compounds, 0.15% hits. AID 1347041, 2019; in the data active = activity change below about -30%; inconclusive = mostly about -25% to -30%;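 also: plate controls were DMSO wells for no effect and wells without enzyme for full effect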
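Enzyme activity of human lactate dehydrogenase 5 (2 nM; 0.06 mM NADH, 0.2 mM pyruvate, 5 min, RT) is measured via a resazurin/diaphorase fluorescence readout of residual NADH.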
ERG Ets-DNA blk = qHTS for Small Molecule Inhibitors of the ERG Ets/DNA interaction; fluorescence polarization, His-ERG Ets domain / labelled DNA; 370,000 compounds, 0.028% hits; Potency, µM (titrated, usually from 76.9 µM), for the others: at the top dose FP activity, negative = inhibition, hits mostly inhibitors; Transcriptional regulator ERG (Homo sapiens), P11308; active = well fitted inhibition curve with a large enough effect in the polarisation, with a control signal flat; inconclusive = small, poorly fitted or top-dose-only effect, or effect the other way, or a change in a side signal; inactive = no such curve, though single readings can be large or run the other way; the % refers to the polarisation;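 also: polarization taken with two DNA probes labelled with fluorescein and Texas red; potency is read from the fitted curve at half-maximal effect; % of control where 0% means no effect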
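His-tagged ERG Ets domain (1 uM in the protein solution; 300mM KCl, 50mM Tris-HCl, 1mM EDTA, 1mM DTT, pH 7.5) received compound, then a probe mix of 5 nM fluorescein-DNA and 100nM Texas-615-DNA. Fluorescence polarization was read for both dyes.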
Nrf2 ARE act = qHTS of Nrf2 Activators; AREc32 ARE-luciferase reporter (MCF7-derived line), luminescence, 24 h; Potency, µM (titrated, usually from 46.1 µM), without a hit: at the highest dose activation, usual class: activators; 410,000 compounds, 0.31% hits; also: potency is read from the fitted curve at half-maximal effect; % of control where 0% means no effect; nearly all actives have a fitted effect of over 65% in size
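Cells of the AREc32 ARE-luciferase line are plated in OPTI-MEM containing 5% FBS and left overnight at 37 deg C. Compounds are pinned in, incubation continues 24 hr, and firefly luciferase signal is then measured.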
An asterisk follows results filed as active; ? = inconclusive; / = not tested or not shown; ! = repeats disagree; [ ] = remark or other dose. Unless noted, calls follow the shape of the dose curve; as a rule, active = well fitted curve in the direction sought with a large enough effect; inconclusive = small, poorly fitted or top-dose-only effect, or another doubt; inactive = no such curve, though single readings can be large; an effect the other way counts as inactive or inconclusive.

SMILES | Nrf2 inh | A549 viability | 12-LOX inh | LDHA inh | ERG Ets-DNA blk | Nrf2 ARE act
ON(/C=C1\C=Nc2ccccc21)c1ccc(Br)cc1 | / | / | ? | 0 | / | /
O=C(COc1ccc([N+](=O)[O-])cc1)Nc1cccnc1 | ? | 0% | -1% | -1 | 1% | -1%
O=C1CCCC(O)=C1Sc1cc(Cl)c(Cl)cc1Cl | 2% | -2% | 40µM* | 2 | -7% | -1%
NC(=O)Cn1ccc2cc(OCC3CCN(c4cc(NC5CC5)ncn4)CC3)cnc21 | / | / | 5%[176 µM] | / | / | /
Cn1nc(C(=O)OCC(=O)N2CCc3ccccc32)c2ccccc2c1=O | 5% | 2% | 19% | 4 | -7% | 0%
O=S(=O)(c1ccc(F)cc1)N1CCN(CCOc2ccccc2)CC1 | -3% | -4% | 1% | 3 | 10% | 0%
O=C1/C(=C/c2ccc(-c3ccc(F)cc3)o2)Cc2ccccc21 | / | / | 18µM* | 0 | / | /
COc1cccc(CC(=O)N2CCC3(CC2)N(C)C(=O)CS3(=O)=O)c1 | / | / | 39% | / | / | /
COc1ccc(C2=NN(c3nc4ccccc4s3)C(=O)/C2=C\N(C)C)cc1 | 10% | -14% | 22µM* | -10 | 10% | 4%
N#Cc1nc(COc2ccc(Cl)cc2)oc1NCc1ccc(F)cc1 | / | / | ? | -4 | / | /
Cn1c(=O)c2c(nc(NCCc3ccccc3)n2CC(=O)NCCc2ccccc2)n(C)c1=O | -2% | 0% | 10% | -6 | 3% | 0%
C[C@@H]1CN([C@H](C)CO)C(=O)c2cc(NC(=O)Nc3ccc(C(F)(F)F)cc3)ccc2O[C@H]1CN(C)S(=O)(=O)c1ccccc1 | 16µM* | ? | ? | 0 | 5% | 0%
NC(=O)CO[C@@H]1CO[C@H]2[C@@H]1OC[C@@H]2NC(=O)Nc1cccc2ccccc12 | / | / | -5%[176 µM] | / | / | /
CN(C)c1ccc(NC(=S)N[C@H]2CO[C@H]3[C@@H]2OC[C@H]3OC(=O)Nc2cccc3ccccc23)cc1 | / | / | 11% | / | / | /
COc1ccc(C2C(C(C)=O)=C(O)C(=O)N2CCO)c(OC)c1 (stereo not drawn) | / | 2% | ? | -1 | -8% | 0%
Cc1ccc(C(=O)O/N=C(\N)c2cccc([N+](=O)[O-])c2)cc1 | ? | -7% | -7% | -5 | 2% | ?
Cc1nn(C)cc1CN(C)C(=O)c1nn2c(c1Cl)NC(c1cccs1)CC2C(F)(F)F (stereo not drawn) | 16µM* | -5% | 2% | 2 | / | 0%
COc1ccc(-n2nc(C(=O)NCC(=O)Nc3cccc(Cl)c3)c3ccccc3c2=O)cc1OC | 15µM* | -18% | -5% | -7 | -3% | 0%
CCn1c(C)c(/C=C/c2cc[n+](C)cc2)c2ccccc21 | / | / | ? | 2 | / | /
Cc1cc(-c2nnc(SCC(=O)Nc3ccc(C(F)(F)F)cc3)n2C)no1 | 23µM* | -14% | 213% | -6 | 2% | 1%
O=C(c1ccccc1)C1CCN(C(=O)/C=C/c2cccc(C(F)(F)F)c2)CC1 | / | / | 7% | 8 | / | /
C(=C1c2ccccc2-c2ccccc21)c1ccncc1 | ? | -19% | -26% | -4 | 0% | 7%
O=C(Nc1ccc(Cl)cc1)N1CCN(c2ccc3nnc(-c4ccccc4)n3n2)CC1 | 26µM* | -22% | -6% | 3 | -3% | 3%
CCc1ccc(NS(=O)(=O)c2ccc3[nH]c(=O)[nH]c3c2)cc1 | -11% | -2% | -1% | -1 | -8% | 0%
O=C1NC2(CCN(Cc3ccsc3)CC2)COc2ccccc21 | / | / | 45µM* | / | / | /
SMILES | Nrf2 inh | A549 viability | 12-LOX inh | LDHA inh | ERG Ets-DNA blk | Nrf2 ARE act
Cc1cc(O)c(C(=O)/C=C/c2cccc([N+](=O)[O-])c2)c(=O)o1 | 5% | 2% | ? | 0 | 12% | 22µM*
CCN(C(=O)c1cc2c(s1)CCCC2)C1CC1 | / | / | ? | -4 | / | /
CC(=O)c1ccc(OCc2ccc(-c3ccccc3C#N)cc2)cc1 | / | / | ? | 6 | / | /
O=C(c1cc2ccccc2o1)N1CCN(Cc2nc3ccccc3s2)CC1 | / | / | 18µM* | -14 | / | 13%
CCn1c(SCC(=O)N/N=C/C=C\c2ccccc2[N+](=O)[O-])nnc1-c1ccccc1 | 16µM* | -17% | -10% | -13 | -6% | 16%
C=CCNC(=O)CC1Nc2c3ccccc3nc(=S)n2C1=O (stereo not drawn) | 1% | 1% | 18µM* | -2 | 15% | 0%
Cc1cc(C)cc(NS(=O)(=O)c2ccc3c(c2)-c2oncc2CO3)c1 | / | / | ? | 26 | / | /
CCNc1c(NC(=O)Nc2ccc(CC)cc2)c(=O)oc2ccccc12 | / | / | 45µM* | 1 | / | /
C/C(=N\NC(=S)NCCc1ccccc1)c1cccs1 | 7% | ? | 45µM* | -1 | -23% | 0%[9.22 µM]
CC(=O)O[C@H](CC(=O)O)C[N+](C)(C)C | 6% | -7% | 35µM*! | -11 | 2% | 0%
CC(C)(C)OC(=O)N1CCC(c2nnc(SCc3ccccc3)o2)CC1 | 12µM* | -13% | -8% | 4 | 2% | 9%
Cn1c(=O)c2[nH]c(CCCCCc3nc4ccccc4[nH]3)nc2n(C)c1=O | 0% | 3% | -9% | -1 | 2% | 0%
CC1=Nc2cc(C(=O)NC3CCCC3)ccc2Sc2ccc(C)cc21 | 7% | -7% | -20% | -8 | -1% | 0%
Cc1cccc(C)c1NC(=O)COc1ncnc2ccccc12 | / | / | 6% | 8 | / | /
NC(=O)c1ccsc1NC(=O)COC(=O)Cc1cccc2ccccc12 | 4.1µM* | -17% | -1% | 2 | 7% | 1%
CC(=O)N1c2ccc(S(=O)(=O)NCC3CCC(C(=O)NC4CCC(C)CC4)CC3)cc2CC1C (stereo not drawn) | 16µM* | 3% | 1% | -1 | 11% | 0%

Compound activity (PubChem)
